Bioassay records deposited in PubChem by National Center for Advancing Translational Sciences (NCATS).
TSHR antagonist: Antagonists of the Thyroid Stimulating Hormone Receptor: HTS campaign; actives 0.2% (n = 330,000); Thyrotropin receptor (Homo sapiens), P16473; activity change, negative = inhibition, % at 11.5 µM; TSHR-expressing cells, TSH-stimulated cAMP HTRF, 2 h; stronger effect = lower value;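 active = activity change below a set negative limit, meaning inhibition stronger than a set level, cut at about -70% in these data; inconclusive = activity change between two set negative limits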; note: % is set by controls: 0 for no effect and ±100 for the full control effect
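Cell-based HTRF cAMP assay; TSHR cells + compound, TSH EC80 (4nM final), 2 h, 37 deg C. Lysis with anti-cAMP cryptate and cAMP-d2, 30 min RT, read 665/620 nm.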
gsp ag: qHTS for Agonist of gsp, the Etiologic Mutation Responsible for Fibrous Dysplasia/McCune-Albright Syndrome: qHTS; gsp mutant cells, cAMP HTRF, 30 min; actives 0.13% (n = 340,000); AID 624287, 2012; Potency, µM (titrated, usually from 76.9 µM), inactives show at the highest dose activation (cAMP increase), most hits filed as activators; active = well fitted activation curve with a large enough effect; inconclusive = small, poorly fitted or top-dose-only effect, or another doubt; inactive = no such curve, though single readings can be large or run the other way; cell line not stated here;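 note: phosphodiesterase inhibitor Ro 20-1724 added with compounds to block cAMP breakdown; potency is the fitted concentration of half-maximal effect; nearly all actives have a fitted effect of over 60% in size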
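Cells stably selected in G418 were plated at 2000/well, grown 16-24 hr, then given compounds in DMSO with the PDE inhibitor […] (300 uM solution added) for 30 min at 37C; cAMP was read by HTRF.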
RXFP1 antag: qHTS Assay for Antagonists of the Relaxin Receptor RXFP1; HEK293-RXFP1, relaxin-stimulated cAMP HTRF, 30 min; stronger effect = lower value; Relaxin receptor 1 (Homo sapiens), Q9HBX9; AID 1259400, 2018; actives 0.59% (n = 350,000); activity change, negative = inhibition, % at 57.5 µM;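 active = activity change of -60% or lower, but not beyond a set lower limit; inconclusive = change between -60% and -40%, or beyond the set limit; inactive = change above -40%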; note: % is set by controls: 0 for no effect and ±100 for the full control effect
Target sequence (Q9HBX9 whole entry, looked up): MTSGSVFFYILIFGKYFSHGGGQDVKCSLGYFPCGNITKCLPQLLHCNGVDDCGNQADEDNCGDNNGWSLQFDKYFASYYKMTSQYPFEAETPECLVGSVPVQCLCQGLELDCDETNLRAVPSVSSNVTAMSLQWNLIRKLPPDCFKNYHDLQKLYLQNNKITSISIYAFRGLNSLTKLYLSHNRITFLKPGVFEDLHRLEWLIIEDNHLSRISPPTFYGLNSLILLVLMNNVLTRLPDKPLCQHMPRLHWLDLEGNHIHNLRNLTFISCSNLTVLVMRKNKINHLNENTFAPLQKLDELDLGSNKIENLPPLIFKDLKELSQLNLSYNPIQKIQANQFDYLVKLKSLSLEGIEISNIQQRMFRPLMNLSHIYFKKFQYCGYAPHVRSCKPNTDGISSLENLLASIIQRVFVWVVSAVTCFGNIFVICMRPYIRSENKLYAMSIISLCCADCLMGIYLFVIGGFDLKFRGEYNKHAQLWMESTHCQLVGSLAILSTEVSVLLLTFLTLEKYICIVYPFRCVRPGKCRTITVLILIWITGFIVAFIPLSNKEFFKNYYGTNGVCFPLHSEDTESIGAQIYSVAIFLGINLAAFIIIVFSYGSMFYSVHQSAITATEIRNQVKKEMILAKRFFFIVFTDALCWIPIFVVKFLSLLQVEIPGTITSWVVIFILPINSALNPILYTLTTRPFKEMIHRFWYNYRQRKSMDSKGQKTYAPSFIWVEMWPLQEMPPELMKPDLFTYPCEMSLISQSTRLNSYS
Akt phos inh: HTS Assay for Inhibitors of Akt Phophorylation: Primary Screen | Neuro2A IGF-stimulated pAkt S473 HTRF, 20 min; stronger effect = lower value | AID 651550, 2012 | actives 0.32% (n = 360,000) | activity change, % for hits at 50 µM; in the data active = activity change below about -80%; inconclusive = mostly about -51% to -80%; note: % is set by controls: 0 for no effect and ±100 for the full control effect
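Neuro2A cells (4,500/well, DMEM with 0.5% FBS) were treated with compound at a single 50 µM final concentration, stimulated with 6 nM IGF for 20 min at 37 °C, and lysed. Phospho-Akt Ser473 was read by HTRF as 665/615 ratio ×10^4.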
RXFP1 agonist: qHTS Assay for Agonists of the Relaxin Receptor RXFP1. AID 2676, 2010. actives 0.3% (n = 370,000). Relaxin receptor 1 (Homo sapiens), Q9HBX9. HEK293T-RXFP1 cAMP TR-FRET, 30 min; response scale: percent of porcine relaxin response, buffer zero. Potency, µM (series often up to 57.5 µM), for inactives: top-dose activation, actives largely listed as activators; active = well fitted activation curve with a large enough effect; inconclusive = small, poorly fitted or top-dose-only effect; note: potency is the fitted concentration of half-maximal effect; % is set by controls: 0 for no effect and ±100 for the full control effect; nearly all actives have a fitted effect of over 60% in size
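cAMP rise read by TR-FRET after 30 min, 37C compound exposure (up to 58 uM) in RXFP1-transfected HEK293 cells with Ro 20174 present. EC50 from Hill-equation fits, with 29 nM porcine relaxin as 100% and buffer as basal.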
gsp antag: qHTS for Antagonists of gsp, the Etiologic Mutation Responsible for Fibrous Dysplasia/McCune-Albright Syndrome: qHTS; Potency, µM (titrated, usually from 76.9 µM), without a hit: top-dose activity change, negative = inhibition, most hits filed as inhibitors; actives 0.4% (n = 340,000); gsp-mutant cells, cAMP HTRF, 30 min; calls by dose curve; cell line not stated here;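 note: intracellular cAMP measured with PDE inhibitor Ro 20-1724 present during compound exposure; potency is the fitted concentration of half-maximal effect; % is set by controls: 0 for no effect and ±100 for the full control effect; nearly all actives have a fitted effect of over 65% in size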
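Measurement of cellular cAMP by homogeneous time-resolved fluorescence following a 30 min compound exposure at 37C. The PDE inhibitor […] was present throughout; the assay buffer was DPBS with 0.05% BSA and 0.005% Tween 20.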
The depositor's hits bear a star; i = inactive; ? = inconclusive; . = no result given; ! = not confirmed by another sample; [ ] = another dose, or the depositor's remark. Sampled rows, rich in hits. Any-hit rate of the full collection: about 1.3%.

SMILES	TSHR antagonist	gsp ag	RXFP1 antag	Akt phos inh	RXFP1 agonist	gsp antag
COCCn1nnnc1C(c1ccc2ncccc2c1)N1CCN(c2ccccc2F)CC1 (stereo unspecified)	0	3%	-23	-104%*	3%	0%
Fc1ccc(CN2CCN(C(c3ccccc3)c3ccccc3)CC2)cc1	2	-108%	-29	i	0%	-16%
Cc1ccc(-n2c3nc(=O)[nH]c(=O)c-3cc3c(C)nn(-c4ccccc4)c32)c(C)c1	1	-13%[15.4 µM]	-13	i	18%	50µM*
CN(C)c1ccc(C(CNC(=O)COc2ccc(Cl)cc2)N2CCCC2)cc1 (stereo unspecified)	-1	-1%	-64*	.	0%	3%
CCCCCCSc1nnc(-c2cnn(-c3ccccc3)c2-n2cccc2)n1C	-7	3%	-17	i	-3%	-16%
Cc1ccc(NC(=O)COC(=O)C2CCC(=O)N2)c(S(=O)(=O)N2CCOCC2)c1 (stereo unspecified)	0	8%	3	-114%*	-2%	7%
CSc1nc(N(C)CCO)c2sc3nc(-c4ccco4)c4c(c3c2n1)CCC4	-14	?	1	i	4%	-14%
CCOC(=O)C(=Cc1ccc(F)cc1)C(=O)OCC	13	.	.	.	2%	.
NC(=O)c1ccccc1N/C=C1\CCCCC1=O	-7	21%	2	i	0%	50µM*
Cc1ccc(-c2noc(CCC(=O)N(C)c3ccccc3F)n2)cc1	.	.	0	.	-4%	.
CCN(Cc1ccccc1)S(=O)(=O)c1c(C(=O)N2CCCC2)c(C)n(C)c1C	-5	?	28	i	4%	5%
O=C(Nc1ccccc1)C1CCN(S(=O)(=O)c2cccs2)CC1	15	42%	-2	i	1%	8%
COc1ccc(CSCC(=O)N/N=C/c2ccccc2O)cc1	-1	16%	4	i	4%	-6%
COc1ccc(C(CC(=O)N2CCOCC2)c2c(OC)cc(OC)c3c(-c4ccccc4)cc(=O)oc23)cc1 (stereo unspecified)	-82*	.	.	i	6%	-1%
CCC(C(=O)O)c1ccc(N2Cc3ccccc3C2=O)cc1 (stereo unspecified)	.	.	-13	.	.	.
O=C(c1ccc2c(=O)n3c(nc2c1)CCCCC3)N1CCCCC1	-6	3%	-108*	i	2%	5%
Cc1cc(C(=O)COC(=O)c2ccc(Cl)c(S(N)(=O)=O)c2)c(C)n1C1CC1	0	-7%	-8	i	0%	-13%
O=C(/C=C/c1cccc(Cl)c1)c1nc2ccccc2[nH]1	-4	-36%	-82*	i	1%	17%
O=C(Nc1ccc(F)cc1)c1cncs1	-8	14%[15.4 µM]	9	i	2%	11%
O=C(CCc1nc2ccccc2c(=O)[nH]1)Nc1cc(C(F)(F)F)ccc1N1CCCC1	17	-20%	1	i	1%	-9%
CCN(CCCNC(=O)Cn1ncc2c([nH]c3ccc(C)cc32)c1=O)c1cccc(C)c1	-133*	-68%	-18	i	4%	4%
C=CCSC1=Nc2sccc2C2=NC(=O)CN12	-15	20µM*	-2	i	7%	15%
Cn1cc(C(=O)c2ccc(Cl)cc2)cc1-c1nc2ccccc2n1C	-14	?	-9	i	2%	35µM*
COc1ccc2c(c1)C(c1cccs1)=NNC(c1ccncc1)=N2	-1	-25%	-7	i	1%	-24%
O=C(COc1ccc2ccccc2c1Br)Nc1ccncc1	-37	?	2	i	7%	-1%
SMILES	TSHR antagonist	gsp ag	RXFP1 antag	Akt phos inh	RXFP1 agonist	gsp antag
CCn1c(SCc2ccc(F)cc2Cl)nc(=O)c2c(C(=O)OC)cc(C3CC3)nc21	.	.	-84*	.	0%	.
CN1CCN(CCCN2c3ccccc3Sc3ccc(C(F)(F)F)cc32)CC1	-11	?	-65*!	i	3%	18%
CCCCCCc1nc2c(=O)[nH]c3ccccc3c2o1	-1	-5%	-14	-87%*	11%	12%
COc1ccc(-c2nn(-c3ccccc3)cc2/C=N/NC(=O)c2ccc(Br)o2)cc1	-95*	2%	2	i	4%	?
c1ccc(CN2CCN(C(c3ccccc3)c3ccccc3)CC2)cc1	4	50%[15.4 µM]	-104*	i	1%	3%
O=C(Nc1cccnc1Cl)c1ccc(Cl)cc1	-3	-8%	-63*	i	1%	0%
CCOC(=O)c1ccc(NS(=O)(=O)c2cc3c(cc2C)n(C)c(=O)c(=O)n3C)cc1	.	.	-2	.	8%	.
CCOc1cccc(/C=C2/NC(=O)N(CC(=O)Nc3cccc(C)c3)C2=O)c1O	33	?	-77*	i	-1%	1%
CN1C(=O)C(=O)/C(=C(/O)c2ccc(Br)cc2)C1c1cccc([N+](=O)[O-])c1 (stereo unspecified)	-8	-6%	4	i	-4%	-7%
Cc1nc(NC(=O)CSc2nnnn2C)sc1C	7	-59%	18	i	-1%	10%
Cn1c(SCc2cccc([N+](=O)[O-])c2)nc2c(c1=O)SCC2	-4	3%	10	i	3%	35µM*
CCOC(=O)N1CCN(C(=O)C2CCN(C(=O)c3ccccc3C)CC2)CC1	.	-7%[15.4 µM]	-102*	i	.	3%
O=C1CC(c2cccc(Cl)c2)Cc2nc(N3CCN(c4ccccc4)CC3)ncc21 (stereo unspecified)	-5	31%	2	-97%*	25%	4%
O=C(/C=C/c1ccccc1)NC(=S)Nc1ccc(CN2CCOCC2)cc1	-9	-2%[15.4 µM]	-63*	i	2%	?
CN(CCC#N)C(=O)CC1(Cc2ccccc2)CCOC(C)(C)C1 (stereo unspecified)	-4	?	17	i	2%	1%
COc1cccc(CNC(=O)Cn2c(SCC(=O)Nc3ccc(F)cc3)nc3ccccc32)c1	.	.	-18	.	12%	.
O=C(C1=C(O)C(=O)N(CCc2ccccc2)C1c1ccncc1)c1cc2ccccc2o1 (stereo unspecified)	-4	42%[15.4 µM]	13	i	14µM*	11%
COCCNCCOc1ccc(C)cc1[N+](=O)[O-]	17	-5%	10	i	-5%	50µM*
